From PubChem BioAssay (EPA / NIEHS) come the findings set out here.

Inconclusive results are not listed. Some structures have more than one record in an assay (separate samples or runs), and their calls can disagree. Activity calls are given as the source filed them. How the source made its calls, unless noted: active means hit-call score of the fitted dose curve at least 0.9, where 1 is the maximum; inconclusive means response in the unintended direction; inactive means score below 0.9.

Read-out in experiment [1]: UDP glucuronosyltransferase (UGT1A6), UGT1A6 (gene 54578)
In words: LTEA_HepaRG_UGT1A6: Life Technologies and Expression Analysis (LTEA) Assay for UDP glucuronosyltransferase (UGT1A6) using HepaRG (AID 2283539; active means hit-call score of the fitted dose curve at least 0.9, where 1 is the maximum; inactive means score below 0.9). The following applies: mRNA level, 48 h; actives raise or lower the signal. In a few lines:
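Measures mRNA change in HepaRG hepatic cells exposed 48 h to chemicals (eight-point, maximum 100 uM, 0.5% DMSO vehicle) in serum-free induction medium. Expression normalized to endogenous controls; DMSO served as negative control and baseline.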

Read-out in experiment [2]: X-box binding protein 1 (XBP1), XBP1 (gene 7494)
The experiment in a line: LTEA_HepaRG_XBP1: Life Technologies and Expression Analysis (LTEA) Assay for X-box binding protein 1 (XBP1) using HepaRG (AID 2283540; active means hit-call score of the fitted dose curve at least 0.9, where 1 is the maximum; inactive means score below 0.9). The following applies: mRNA level, 48 h; actives raise or lower the signal. Summed up: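 Eight concentrations (half-log, highest 100 uM, 0.5% DMSO) tested in duplicate on HepaRG cells over 48 h in serum-free induction medium; qRT-PCR of XBP1 normalised to ACTB, GAPDH, POLR2A.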

A short description of experiment [3]: LTEA_HepaRG_LDH_cytotoxicity: Cytotoxicity Assessment in the Life Technologies and Expression Analysis (LTEA) Assay (AID 2283563). In a few lines: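 Spent-medium LDH after 48 h chemical exposure of HepaRG cells in serum-free induction medium; eight concentrations, half-log dilutions from 100 uM, duplicate wells, fitted upward relative to 0.5% DMSO.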
Experiment [4] is described as follows: ATG_XTT_Cytotoxicity: Cytotoxicity Assessment in the Attagene TRANS-FACTORIAL HepG2 Assay (AID 2283584). Summed up:
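24 h chemical exposure of reporter-transfected HepG2; XTT signal loss vs DMSO indicates cytotoxicity.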

Experiment [5] is described as follows: TOX21_p53_BLA_p2_viability: Viability Assessment in the Tox21 HCT-116 p53 Agonism Beta-lactamase Assay, Phase 2 (AID 2283591).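 Further: compound exposure lasted 16 h at 37 °C; actives lower the ATP signal meaning cytotoxicity.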 In a few lines: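 HCT116 p53-bla cells, 4000/well, dosed after 5 h plating (217-fold dilution of DMSO stocks) and incubated 16 h at 37C. Viability taken as cellular ATP by CellTiter-Glo luminescence after 30 min RT; signal loss marks cytotoxicity.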

Experiment [6] has as its target Cellular tumor antigen p53 (Homo sapiens) (UniProt P04637). The experiment in a line: TOX21_p53_BLA_p2_ratio: Tox21 HCT-116 p53 Agonism Beta-lactamase Assay, Ratio, Phase 2 (AID 2283592). In a few lines:
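Human colon HCT116 cells with an inducible p53 beta-lactamase reporter are exposed to test chemicals for 16 h at 37C. Reporter induction is read as the 460/530 nm emission ratio after CCF4-AM loading, normalized to DMSO.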

Experiment [7] is described as follows: TOX21_p53_BLA_p3_viability: Viability Assessment in the Tox21 HCT-116 p53 Agonism Beta-lactamase Assay, Phase 3 (AID 2283593).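 Further: cells exposed to compound for 16 h before reading.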 In a few lines: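 HCT116 cells, 4000/well, dosed 5 h after plating by pin transfer (217-fold dilution from DMSO stock) and incubated 16 h at 37C, 5% CO2. Viability read as ATP luminescence with CellTiter-Glo after 30 min at room temperature.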

Experiment [8] concerns the target Cellular tumor antigen p53 (Homo sapiens) (UniProt P04637). The experiment in a line: TOX21_p53_BLA_p3_ratio: Tox21 HCT-116 p53 Agonism Beta-lactamase Assay, Ratio, Phase 3 (AID 2283596). In a few lines:
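HCT116 p53-bla cells (4000/well) given compound in DMSO (217-fold dilution) after 5 h, incubated 16 h at 37C. CCF4-AM substrate 2 h at room temperature; 460/530 nm emission ratio, gain fitted against DMSO.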

Experiment [9] can be described thus: TOX21_p53_BLA_p4_viability: Viability Assessment in the Tox21 HCT-116 p53 Agonism Beta-lactamase Assay, Phase 4 (AID 2283597).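 Further: hits lower the luminescence signal meaning cytotoxicity.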 Summed up: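 Luminescent ATP readout (CellTiter-Glo, 30 min, room temperature) in the same wells as the p53 bla ratio. HCT116 cells were treated for 16 h at 37C with DMSO-dissolved compounds.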
The target of experiment [10] is Cellular tumor antigen p53 (Homo sapiens) (UniProt P04637). In words: TOX21_p53_BLA_p5_ratio: Tox21 HCT-116 p53 Agonism Beta-lactamase Assay, Ratio, Phase 5 (AID 2283599). In a few lines:
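HCT-116 p53-bla cells (4000/well) plated 5 h, dosed with compound (217-fold DMSO dilution) for 16 h at 37 C; CCF4-AM substrate 2 h at room temperature. Activity is the 460/530 nm emission ratio (405 nm excitation), fitted in gain-of-signal direction versus DMSO.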

Experiment [11] in a line: TOX21_p53_BLA_p5_viability: Viability Assessment in the Tox21 HCT-116 p53 Agonism Beta-lactamase Assay, Phase 5 (AID 2283600). In a few lines: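 Seeded cells (4000/well) settle 5 h before compound addition. Plates then incubate 16 h at 37C, receive FRET substrate for 2 h, and finally CellTiter-Glo, with luminescence measured after a 30 min room-temperature incubation.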

Experiment [12] concerns the target Cellular tumor antigen p53 (Homo sapiens) (UniProt P04637). In words: TOX21_p53_BLA_p4_ratio: Tox21 HCT-116 p53 Agonism Beta-lactamase Assay, Ratio, Phase 4 (AID 2283601). In a few lines: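 HCT-116 p53 beta-lactamase reporter cells (4000/well) preincubated 5 h, then compound (217-fold dilution of DMSO stock) for 16 h at 37C. CCF4-AM substrate added 2 h at room temperature; 460/530 nm emission ratio fitted upward versus DMSO.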

A short description of experiment [13]: Tanguay_ZF_120hpf_MORT_legacy: (Legacy) Oregon State University Tanguay Lab 120 Hour Post-fertilization zebrafish Assay for Mortality (AID 2283633). In a few lines:
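Single dechorionated Tropical 5D embryos were held with test chemical (0.64% DMSO final) from 6 to 120 hpf at 28C under foil. Deaths at 24 or 120 hpf were recorded as binary calls, analysed for increase over DMSO controls.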

Experiment [14] in a line: Tanguay_ZF_120hpf_YSE_legacy: (Legacy) Oregon State University Tanguay Lab 120 Hour Post-fertilization zebrafish Assay for Yolk Sac Edema (AID 2283634). Summed up:
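Single dechorionated embryos were held in sealed plates at 28C with test chemical (0.64% DMSO final) from 6 hpf until 120 hpf. Edema of the yolk sac was then recorded as a binary endpoint; non-mortality endpoints were skipped for dead embryos.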

Experiment [15] in a line: Tanguay_ZF_120hpf_AXIS_legacy: (Legacy) Oregon State University Tanguay Lab 120 Hour Post-fertilization zebrafish Assay for Body Axis Malformation (AID 2283635). Summed up:
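Each dechorionated embryo was exposed alone from 6 hpf, with DMSO at 0.64% (vol/vol) and trimethyltin chloride 5 uM as positive control. Axis malformation was recorded at 120 hpf unless the embryo had died.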

The nature of experiment [16]: Tanguay_ZF_120hpf_EYE_legacy: (Legacy) Oregon State University Tanguay Lab 120 Hour Post-fertilization zebrafish Assay for Eye Malformation (AID 2283636).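 Further: binary presence or absence of eye malformation scored by brightfield in 120 hpf larvae.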 In a few lines: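 Dechorionated Tropical 5D zebrafish embryos, one per well from 6 hpf, static exposure to 120 hpf at 28C, 0.64% DMSO. Eye malformation scored present/absent by brightfield; dead embryos not scored.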

Experiment [17] in a line: Tanguay_ZF_120hpf_SNOU_legacy: (Legacy) Oregon State University Tanguay Lab 120 Hour Post-fertilization zebrafish Assay for Snout Malformation (AID 2283637). In a few lines:
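Dechorionated tropical 5D wild-type zebrafish embryos exposed statically from 6 to 120 hpf at 28C, one per well, in 0.64% DMSO. Snout malformation scored as present/absent by brightfield at 120 hpf; dead embryos not scored.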

A short description of experiment [18]: Tanguay_ZF_120hpf_OTIC_legacy: (Legacy) Oregon State University Tanguay Lab 120 Hour Post-fertilization zebrafish Assay for Otic Vesicle Malformation (AID 2283639). In a few lines: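 Tropical 5D wild-type zebrafish embryos were exposed statically in sealed, foil-covered plates at 28C until 120 hpf, with 0.64% (vol/vol) DMSO final. Otic vesicle malformation was scored present/absent by brightfield microscopy, with DMSO as baseline.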

The nature of experiment [19]: Tanguay_ZF_120hpf_PE_legacy: (Legacy) Oregon State University Tanguay Lab 120 Hour Post-fertilization zebrafish Assay for Pericardial Edema (AID 2283640). Summed up: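 Zebrafish larvae are exposed from early development to 120 hpf at 28C, with 0.64% DMSO final. Each surviving larva receives a yes/no pericardial edema call by brightfield imaging, analysed relative to the DMSO baseline.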

The nature of experiment [20]: Tanguay_ZF_120hpf_JAW_legacy: (Legacy) Oregon State University Tanguay Lab 120 Hour Post-fertilization zebrafish Assay for Jaw Malformation (AID 2283638). Summed up:
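Wild-type 5D embryos, chorion removed at 4 hpf, dosed singly from 6 hpf; 28C static, sealed, foil-covered, to 120 hpf. Endpoint: jaw defect yes/no (brightfield); mortality excludes scoring.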

Chain of Cellular tumor antigen p53 (Homo sapiens) (P04637 whole entry, looked up): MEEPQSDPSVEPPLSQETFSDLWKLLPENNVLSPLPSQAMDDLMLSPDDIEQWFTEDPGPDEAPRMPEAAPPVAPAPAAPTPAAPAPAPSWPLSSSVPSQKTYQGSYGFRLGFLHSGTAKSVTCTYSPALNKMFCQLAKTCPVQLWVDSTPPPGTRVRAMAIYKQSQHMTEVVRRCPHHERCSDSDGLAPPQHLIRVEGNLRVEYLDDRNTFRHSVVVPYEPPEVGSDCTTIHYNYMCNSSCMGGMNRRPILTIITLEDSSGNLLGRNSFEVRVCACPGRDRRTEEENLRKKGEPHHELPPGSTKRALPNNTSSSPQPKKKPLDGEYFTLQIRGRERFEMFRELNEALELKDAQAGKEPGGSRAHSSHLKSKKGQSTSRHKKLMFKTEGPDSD

Regarding `CC1=C(/C=C/C(C)=C/C=C/C(C)=C/CO)C(C)(C)CCC1`, the result in experiment [1], in experiment [2], in [3], in experiment [4], in [5] and in experiment [6] was inactive. Besides, the result in experiment [7], in experiment [8], in experiment [10], in experiment [11], in experiment [12] and in [13] was inactive. The result in experiment [14], in experiment [15], in experiment [16], in experiment [17], in experiment [18] and in [19] was inactive. In addition, the values for the concentration at half-maximal activity (AC50) in [9] and in experiment [10] were 78.5 µM (active) and 86.4 µM (active), respectively.

Consider `COC(=O)c1ccc(O)cc1`, for which the compound was called inactive in experiment [1], in experiment [2], in [3], in [4], in experiment [5] and in experiment [6]. Moreover, the call in experiment [7], in experiment [8], in [9], in [10], in experiment [11] and in [12] was inactive. Moreover, the compound was classed as inactive in [13], in experiment [14], in experiment [15], in experiment [16], in [17] and in experiment [20]. In addition, the compound was classed as inactive in [19].

With `Nc1ccc2c(c1)C(=O)c1ccccc1C2=O`, the compound was called inactive in experiment [1], in [3], in [4], in experiment [5], in experiment [6] and in experiment [7]. Besides, the result in experiment [8], in experiment [9], in experiment [10], in experiment [11], in [12] and in experiment [13] was inactive. The call in experiment [14], in experiment [15], in [16], in experiment [20] and in experiment [18] was inactive. Also, the AC50 in [2] was 10.3 µM (active).

Regarding `Cc1ccc(Cl)cc1`, the compound was called inactive in experiment [1], in [2], in experiment [3], in [4], in experiment [5] and in [6]. The outcome in experiment [8], in [9], in [10], in experiment [11], in [12] and in experiment [13] was inactive. The result in experiment [14], in experiment [15], in [16], in experiment [17], in experiment [20] and in [18] was inactive. In addition, the call in experiment [19] was inactive.

As for `CC1(C)NC(=O)NC1=O`, the call in [1], in experiment [2], in [3], in [4], in [5] and in experiment [6] was inactive. In addition, the result in experiment [7], in experiment [8], in [9], in experiment [10], in experiment [12] and in experiment [13] was inactive. Further, the outcome in [14], in [16], in experiment [20], in [18] and in [19] was inactive.

Regarding `c1cc(-c2ccncc2)ccn1`, the compound was called inactive in experiment [1], in experiment [2], in experiment [3], in experiment [4], in experiment [5] and in experiment [6]. Also, the compound was classed as inactive in experiment [7], in experiment [8], in [9], in experiment [10], in experiment [11] and in experiment [12]. For the same compound, the outcome in [13], in [14], in [16], in [17], in experiment [20] and in [18] was inactive. Further, the compound was classed as inactive in experiment [19].

Turning to `CCNc1cccc(C)c1`, the call in experiment [1], in experiment [2], in [3], in [4], in experiment [5] and in experiment [6] was inactive. Also, the compound was classed as inactive in [7], in [8], in experiment [9], in experiment [10], in [11] and in experiment [12]. Moreover, the compound was called inactive in experiment [13], in [14], in experiment [15], in experiment [16], in experiment [20] and in experiment [18]. Also, the compound was called inactive in experiment [19].

The term AC50 denotes the concentration giving half of the maximal activity seen.
